Data from PubChem BioAssay AID1159580 (chemical genetic matrix, 2015).
Out of some 5,500 compounds screened, about 2,000 (36%) were called active. Roughly 18% stayed inconclusive and do not appear here. No stated cut-off is given here; in the data, active means normalized growth mostly below about 0.91 (no sharp cut-off); inconclusive means no clear call, values can overlap the other calls; inactive means mostly above about 0.92. This is one part of the list.

Assay: chemical genetic growth profiling, strain panel (AID 1159580);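 further: tested at 20 µM; growth read once vehicle control cultures reached saturation at 30 °C; 1 = growth at the plate median or of vehicle wells; lower values mean less growth of the strain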
Details: growth OD
[1] = S. cerevisiae deletion strains, locus YAL013W, strain DEP1, hits give low values
[2] = S. cerevisiae deletion strains, locus YBR229C, strain ROT2, hits give low values
[3] = S. cerevisiae deletion strains, locus YDL101C, strain DUN1, hits give low values
[4] = S. cerevisiae deletion strains, locus YDR150W, strain NUM1, hits give low values
[5] = S. cerevisiae deletion strains, locus YEL061C, strain CIN8, hits give low values
[6] = S. cerevisiae deletion strains, locus YGR078C, strain PAC10, hits give low values
[7] = S. cerevisiae deletion strains, locus YHR030C, strain SLT2, hits give low values
[8] = S. cerevisiae deletion strains, locus YHR087W, strain rtc3, hits give low values
[9] = S. cerevisiae deletion strains, locus YJL187C, strain SWE1, hits give low values
[10] = S. cerevisiae deletion strains, locus YJR043C, strain POL32, hits give low values
[11] = S. cerevisiae deletion strains, locus YJR075W, strain HOC1, hits give low values
[12] = S. cerevisiae deletion strains, locus YKL190W, strain CNB1, hits give low values
[13] = S. cerevisiae deletion strains, locus YLR039C, strain RIC1, hits give low values
[14] = S. cerevisiae deletion strains, locus YLR058C, strain SHM2 (second series), hits give low values
[15] = S. cerevisiae deletion strains, locus YLR085C, strain ARP6, hits give low values
[16] = S. cerevisiae deletion strains, locus YLR262C, strain YPT6, hits give low values
[17] = S. cerevisiae deletion strains, locus YML094W, strain GIM5, hits give low values
[18] = S. cerevisiae deletion strains, locus YMR219W, strain ESC1, hits give low values
[19] = S. cerevisiae deletion strains, locus YMR263W, strain SAP30, hits give low values
[20] = S. cerevisiae deletion strains, locus YNL153C, strain GIM3, hits give low values
[21] = S. cerevisiae deletion strains, locus YNL298W, strain CLA4 (second series), hits give low values
[22] = S. cerevisiae deletion strains, locus YNL322C, strain KRE1, hits give low values
[23] = S. cerevisiae deletion strains, locus YNR030W, strain Alg12, hits give low values
[24] = S. cerevisiae deletion strains, locus YPL055C, strain LGE1, hits give low values
[25] = S. cerevisiae deletion strains, locus YPL241C, strain CIN2, hits give low values
[26] = S. cerevisiae deletion strains, locus YPR135W, strain CTF4, hits give low values
[27] = S. cerevisiae strains, strain wild type, hits give low values
[28] = S. cerevisiae deletion strains, locus YGR229C, strain SMI1, hits give low values
[29] = S. cerevisiae deletion strains, locus YAL040C, strain CLN3, hits give low values
[30] = S. cerevisiae deletion strains, locus YCL061C, strain MRC1 (second series), hits give low values
[31] = S. cerevisiae deletion strains, locus YDR363W, strain ESC2, hits give low values
[32] = S. cerevisiae deletion strains, locus YER002W, strain NOP16, hits give low values
[33] = S. cerevisiae deletion strains, locus YMR307W, strain GAS1, hits give low values
[34] = S. cerevisiae deletion strains, locus YNL175C, strain NOP13, hits give low values
[35] = S. cerevisiae deletion strains, locus YNL197C, strain WHI3, hits give low values
[36] = S. cerevisiae deletion strains, locus YNL224C, strain SQS1, hits give low values
[37] = S. cerevisiae deletion strains, locus YOR083W, strain WHI5 (second series), hits give low values
[38] = S. cerevisiae deletion strains, locus YCL061C, strain MRC1, hits give low values
[39] = S. cerevisiae deletion strains, locus YDL134C, strain PPH21, hits give low values
[40] = S. cerevisiae deletion strains, locus YOL006C, strain TOP1, hits give low values

Measured: normalized growth

Cc1cc(=O)n(-c2ccc([N+](=O)[O-])cc2)[nH]1
inactive: [3] 0.955 | [4] 0.905 | [5] 0.958 | [14] 0.965 | S. cerevisiae deletion strains, locus YNL128W, strain TEP1, hits give low values 0.957 | [22] 0.989
active: [1] 0.509 | [2] 0.867 | [6] 0.927 | [7] 0.34 | [8] 0.8 | [9] 0.814 | [10] 0.718 | [11] 0.847 | [12] 0.726 | [13] 0.437 | [15] 0.592 | [16] 0.583 | [17] 0.84 | [18] 0.9 | [19] 0.85 | [20] 0.884 | [21] 0.821 | [23] 0.811 | [24] 0.69 | [25] 0.811 | [26] 0.504 | [27] 0.866

O=C1c2ccccc2C(=O)N1CN(CCSc1ccccc1)CN1C(=O)c2ccccc2C1=O
inactive: [1] 1.01 | [2] 0.987 | [3] 0.992 | [4] 0.993 | [5] 0.987 | [6] 0.993 | [28] 1 | [7] 1.01 | [8] 0.986 | [9] 1.03 | [10] 1.01 | [11] 0.981 | [12] 1 | [13] 0.986 | [14] 1 | [15] 0.957 | [16] 1.07 | [17] 0.973 | [18] 0.992 | [19] 1.01 | [20] 1.01 | [21] 0.978 | [22] 0.994 | [23] 1 | [24] 0.995 | [25] 0.964 | [26] 1.05

O=C1C(SCCO)=C(SCCO)C(=O)c2ccccc21
inactive: [29] 1.06 | [30] 0.982 | [4] 0.981 | [31] 0.966 | [32] 1.04 | [6] 0.982 | [34] 0.988 | [35] 0.99 | [36] 0.985 | [25] 0.996
active: [33] 0.751 | [37] 0.858

OCc1ccccc1-c1ccccc1
inactive: [1] 0.995 | [2] 0.984 | [38] 0.957 | [3] 0.941 | [39] 0.985 | [4] 0.924 | [5] 0.987 | [6] 0.985 | [28] 0.993 | [7] 0.984 | [8] 1.01 | [9] 1 | [10] 0.971 | [11] 1.02 | [12] 1.01 | [13] 0.952 | [14] 1.02 | [15] 1.03 | [16] 0.99 | [17] 0.959 | [18] 0.99 | [19] 0.987 | [20] 0.95 | [21] 1 | [22] 1.02 | [23] 0.994 | [40] 0.997 | [24] 0.85 | [25] 0.988 | [26] 0.976 | [27] 1.01

O=C(O)CSC1CCS(=O)(=O)C1 (stereo not drawn)
inactive: [1] 1.02 | [2] 0.998 | [38] 1.02 | [3] 1.02 | [39] 1.02 | [4] 0.956 | [5] 1.04 | [6] 1.01 | [7] 1.05 | [8] 1.01 | [10] 1 | [11] 1.06 | [12] 1.01 | [13] 1.06 | [14] 1.01 | [15] 1 | [16] 1.06 | [17] 1.03 | [18] 1 | [19] 1 | [20] 0.997 | [21] 1.01 | [22] 1.03 | [23] 1 | [24] 0.906 | [25] 1.01 | [26] 1.02 | [27] 1.01

Cn1c(CSc2ccccc2)n[nH]c1=S
inactive: [1] 0.997 | [2] 0.99 | [3] 0.994 | [39] 1.01 | [4] 0.949 | [5] 1.02 | [6] 0.977 | [7] 1.01 | [8] 0.982 | [10] 0.978 | [11] 0.987 | [13] 1.05 | [14] 0.998 | [15] 1.09 | [16] 1.04 | [17] 1.01 | [18] 0.992 | [19] 0.963 | [33] 1.2 | [20] 0.981 | [21] 1.03 | [22] 1.01 | [23] 1.02 | [24] 0.965 | [25] 1.02 | [26] 1.04 | [27] 1.01

NC(=S)CSc1ccccc1
inactive: [1] 0.937 | [2] 0.969 | [3] 1.01 | [4] 0.921 | [6] 0.99 | [28] 0.991 | [8] 1.03 | [9] 0.969 | [10] 0.924 | [11] 1.04 | [13] 0.883 | [14] 1 | [16] 0.919 | [17] 0.892 | [18] 0.999 | [20] 0.981 | [22] 1.04 | [24] 0.855 | [26] 0.679
active: [5] 0.87 | [7] 0.62 | [12] 0.864 | [15] 0.591 | [21] 0.711 | [23] 0.681 | [40] 0.31 | [25] 0.832 | [27] 0.888

N=C(N)c1ccccc1
inactive: [1] 1.01 | [29] 0.991 | [30] 1.01 | [4] 1 | [31] 1.01 | [32] 1.02 | [20] 1.07 | [34] 0.999 | [35] 1.03 | [36] 1.01 | [22] 1.02 | [37] 1.06
